Source: PubChem
HP1b chromo inh: HP1-beta chromodomain-methylated histone interaction inhibition | P83916 | AlphaScreen HP1-beta / biotin-H3K9me3 peptide binding | Potency, µM (series often up to 114 µM), for the others: at the top dose activity change, negative = inhibition, actives largely listed as inhibitors | 390,000 tested, 0.56% active | AID 540317; note: nearly all actives have a fitted effect of over 70% in size
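AlphaScreen: HP1-beta (50 nM) preformed 30 min with biotin-H3(1-18)K9me3 peptide (50 nM) in PBS pH 7.4, 0.01% Tween-20. Compound added for 30 min at RT, then streptavidin donor/nickel chelate acceptor beads (10 ug/mL) for 30 min.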
JMJD2A Tudor: JMJD2A Tudor domain (human) inhibition | AlphaScreen JMJD2A-Tudor / H3K4me3 peptide binding | AID 504339 | Potency, µM (titrated, usually from 114 µM), for inactives: top-dose activity change, negative = inhibition, hits mostly inhibitors | 390,000 tested, 4.4% active; note: % is set by controls: 0 for no effect and ±100 for the full control effect; nearly all actives have a fitted effect of over 50% in size
G9a block: G9a (human) methyltransferase inhibition. Q96KQ7. G9a H3K9 monomethylation, AlphaScreen, 2 h. Potency, µM (doses to about 102 µM), inactives show at the highest dose activity, negative = inhibition, hits mostly inhibitors. 350,000 tested, 8.8% active. AID 504332; note: % is set by controls: 0 for no effect and ±100 for the full control effect; nearly all actives have a fitted effect of over 75% in size
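Enzyme 20 nM + cpd, 15 min RT; add b-H3K9 pep 500 nM / SAM 20 uM; 2 h RT; anti-H3K9me1 Ab 0.5 ug/mL + SA donor / anti-rabbit acceptor beads 20 ug/mL each, 10 min; AlphaScreen read.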
Sfp PPTase inh: blocks B. subtilis Sfp PPTase activity; Q9F4F7; Biochemical Sfp PPTase activity, qHTS; Potency, µM, without a hit: largest response in the series, negative = inhibition, hits mostly inhibitors; 310,000 tested, 3.5% active; AID 1490;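 note: the enzyme is Sfp with the accession as filed and its product quenches rhodamine fluorescence; 0% = enzyme reaction without inhibitor and -100% = no enzyme wells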
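With Hepes-Na pH 7.6 buffer containing 10 mM MgCl2, Sfp (15 nM) modified BHQ-2-YbbR (12.5 uM) using rhodamine-CoA (5 uM). Two reads 30 minutes apart at 525/598 nm yielded each well's rate.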
BAZ2B block: BAZ2B (human) inhibition; Q9UIF8; AlphaScreen BAZ2B-H3K14Ac peptide displacement; Potency, µM (highest dose often 114 µM), for inactives: at the top dose activity change, negative = inhibition, most hits filed as inhibitors; 360,000 tested, 4.4% active; AID 504333; note: % is set by controls: 0 for no effect and ±100 for the full control effect; nearly all actives have a fitted effect of over 60% in size
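Multi-concentration screen (max 110 uM) measuring displacement of acetylated histone H3 peptide from BAZ2B by AlphaScreen, using 50 nM protein, 50 nM peptide and 10 ug/mL streptavidin donor plus Ni-chelate acceptor beads.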
* marks the source's active call; other numbers are inactive results; u = inconclusive; x = no result given; ! = not active in a repeat; [ ] = dose if it differs, or a comment. In the library only some 12% were active in any assay of this set; here they are far more common. Calls come from the whole dose curve; as a rule, active = well fitted curve in the direction sought with a large enough effect; inconclusive = small, poorly fitted or top-dose-only effect, or another doubt; inactive = no such curve, though single readings can be large; an effect the other way counts as inactive or inconclusive. Potency is the fitted concentration of half-maximal effect.

SMILES | HP1b chromo inh | JMJD2A Tudor | G9a block | Sfp PPTase inh | BAZ2B block
CCCCCC(=O)Nc1cccc(S(=O)(=O)NC2=NCCC2)c1 | 22.9% | 0.7% | 15.2%[12.7 µM] | x | 9.7%
Cc1cc2nnc(SC3CCCCN(C(=O)c4ccc(F)cc4)C3=O)n2c2ccccc12 (stereo not drawn) | 31.2% | u | 39.8µM* | 0.7% | 0.4%
CCN(CC)c1ncnc2sc3c(c12)CCC3 | 33.5% | 9.8% | 39.8µM* | -3.6% | -7.3%
COC(=O)[C@@]1(Cc2ccc(OC)cc2)[C@@H]2C(=CC(=O)[C@H]2CC(=O)C(=O)N2CCCC2)CN1C(=O)c1ccccc1 | 40.1% | 8.4% | u | 1.9% | -9.2%
Cc1ccc(NCC(=O)N/N=C/c2cc(O)ccc2[N+](=O)[O-])cc1 | 13.5% | -17.5% | 50.1µM* | 17.4% | u
COc1cccc(C(=O)CSc2nnc(CNc3nc(-c4ccccc4)cs3)n2C)c1 | -18.6% | -31.2% | 8.91µM* | -2.6% | -14.0%
COC(=O)c1cc2c(ccc3ccccc32)oc1=O | 68.2% | 12.5% | x | x | x
Cn1c(=O)n(C)c2cc([N+](=O)[O-])c(N3CCN(C(=O)c4cccc(F)c4)CC3)cc21 | -0.9% | -13.4% | u | 8.1% | 50.1µM*
O=C(/C=C/c1ccc(F)cc1)NC(=S)NNC(=O)c1cnccn1 | 2.2% | 7.94µM* | 50.1µM* | 10.5% | 2.82µM*
O=C(CCC(=O)c1ccc(-c2ccccc2)cc1)Nc1cccnc1 | 42.6% | -12.0% | 50.1µM* | -4.3% | -9.5%
O=c1c2cc(N3CCOCC3)ccc2[nH]c(=S)n1Cc1ccccn1 | 40.3% | 28.2µM* | u | 20µM* | -35.3%
O=C1C2C3C=CC(CC3)C2C(=O)N1c1ccc([N+](=O)[O-])cc1 (stereo not drawn) | 19.2% | -5.6% | 31.6µM* | 5.4% | -3.6%
COc1ccccc1NC(=O)C1=C(C)Nc2nc(-c3ccc(N(C)C)cc3)nn2C1c1ccncc1 (stereo not drawn) | -6.0% | u | u | 14.1% | 50.1µM*
S=c1nc(-c2ccccc2)[nH]c2ccccc12 | 48.3% | -6.9% | 50.1µM* | 12.6% | -25.0%
COc1cc(F)c(S(=O)(=O)N2CCCN(S(=O)(=O)c3ccc(NC(C)=O)cc3)CC2)c(F)c1 | x | -27.2% | x | x | x
O=C(NC(=S)Nc1ccc2c(c1)OCCO2)c1ccccc1F | 28.1% | -26.9% | 31.6µM* | -11.2% | -34.2%
Cc1ccc(C(=O)CC(=O)c2ccccc2C)c(O)c1 | 20.2% | 4.5% | 43.3% | 4.2% | 7.1%
Cc1ccc2nc3c(c(Nc4ccc(C)c(C)c4)c2c1)CCC3 | 1.6% | u | -45.2%[59 µM] | x | 31.6µM*
Cn1c(CNC(=O)CSc2nc(-c3cccc(Cl)c3)nc3cc(=O)[nH]n23)nc2ccccc21 | 75.7% | -3.9% | 60.9%[59 µM] | x | 19.9%
CCc1cc(-c2n[nH]c(C)c2-c2nc3ccccc3n2C)c(O)c(CN2CCN(C)CC2)c1O | -21.6% | u | 44.7µM* | -5.5% | u
O=C(O)C1CCC(=O)N1C(=O)OCc1ccccc1 (stereo not drawn) | 38.5% | -0.7% | 70.8µM* | 10.8% | 18.0%
CC1=NN(c2cc(Cl)c(S(=O)(=O)O)cc2Cl)C(=O)C1 | 14.3%[57 µM] | 89.1µM* | x | x | x
O=C(OCn1ncc(Br)c(Br)c1=O)c1ccc(F)cc1 | 32.2% | -9.6% | -25.3%[12.7 µM] | 50.1µM* | 0.3%
Cc1cccc(C)c1NC1=C(Cl)C(=O)OC1OC(=O)c1ccccc1 (stereo not drawn) | 56.0% | -12.8%[57.1 µM] | -6.3% | u | x
CC(=O)c1sc(NC(=O)CCCc2nc3ccccc3c(=O)[nH]2)nc1-c1ccccc1 | 22.0% | -22.6% | 6.1%[12.7 µM] | x | -6.3%
SMILES | HP1b chromo inh | JMJD2A Tudor | G9a block | Sfp PPTase inh | BAZ2B block
CCCCNc1ccc2c3c(cccc13)C(=O)N(CCCC)C2=O | 258.1% | 171.2% | 323.2% | 28.2µM* | 140.6%
O=C(CSCc1ccccn1)Nc1ccccc1 | 34.2% | 2.1%[11.4 µM] | -31.3%[59 µM] | 11.2% | -1.6%
CC(Cl)C(=O)c1ccc2c(c1)CCN2C(=O)C1CC1 (stereo not drawn) | 24.7% | -9.7% | -44.6% | 1.9% | -17.4%
COc1ccc(C(=O)Nc2ccc3nc4c(c(Nc5ccc(OC)c(OC)c5)c3c2)CCCC4)c(OC)c1 | -20.4% | u | -20.5%[59 µM] | x | u
O=C(CN1C(=O)S/C(=C\c2ccccc2F)C1=O)NC1C=CS(=O)(=O)C1 (stereo not drawn) | 33.3% | -7.6% | 7.5% | -24.0% | -16.0%
CC(O)c1nc2cc([N+](=O)[O-])ccc2n1Cc1ccccc1 (stereo not drawn) | 10.9% | -15.6% | 6.7% | 8.0% | -26.7%
O=C(c1ccc(Br)o1)N1N=C(c2ccc(Cl)cc2)CC1c1ccco1 (stereo not drawn) | u | u | 50.1µM* | 39.8µM* | u
Cc1cc(C)n(C(=O)c2cccc([N+](=O)[O-])c2)n1 | 27.7% | 0.7% | 10.5% | 6.3% | -7.9%
CN(C)c1ccc(/C=C2\N=C(C(C)(C)C)OC2=O)cc1 | 31.7% | 1.2% | 44.7µM* | 7.5% | u
Cc1cc(N=Cc2c(O)n(-c3ccc4c(c3)OCO4)c(=O)c3ccccc23)ccn1 | 19.0% | -23.5% | 1.6%[59 µM] | u | -1.8%
COc1ccc(N2C(=O)CC(Sc3nnc(-c4ccccc4)o3)C2=O)cc1 (stereo not drawn) | 40.0% | -6.3% | 10µM* | 56.2µM* | -0.7%
CC1=NN2C(=N)/C(=C\c3ccc(SCc4ccccc4)o3)C(=O)N=C2S1 | 11.3% | u | 21.2%[12.7 µM] | -5.6% | -38.8%
N[C@@H](Cc1ccc(F)cc1)C(=O)O | 89.0% | -25.5% | 10µM*! | x | x
COc1cccc(C(=O)C[n+]2ccccc2/C=N/O)c1 | 43.1% | -2.1% | 50.1µM* | -3.4% | -24.6%
CCCC(c1nnnn1Cc1ccco1)N1CCN(C2CCCC2)CC1 (stereo not drawn) | 1.8% | u | 50.1µM* | 4.9% | u
Cc1nc2ccccc2c(=O)n1/N=C/c1ccc(N(C)C)cc1 | 9.6% | -16.0% | 26.3%[59 µM] | 11.7% | 3.7%
O=C(Cc1ccc([N+](=O)[O-])cc1)Nc1nnc(C2CC2)s1 | 11.7% | -2.0% | -2.0%[59 µM] | 15.3% | 1.9%
O=C(O)CCCNc1ccc(S(=O)(=O)Nc2ccccc2C(=O)O)cc1C(=O)O | 7.9% | -34.4% | 50.1µM* | 22.2% | u
CC(=O)OCCNc1cc(SC(C)C)c2nonc2c1[N+](=O)[O-] | 19.2% | -23.7% | -2.7% | 2.9% | u
Cc1ccc(NC(=O)CS(=O)CC(=O)N(c2ccc(C)cc2)C(C)C(=O)NC2CCCCC2)cc1 (stereo not drawn) | 41.1% | -3.2% | 17.8µM* | -2.0% | 16.0%
Cc1ccc(NC(=O)C2C3C=CC(O3)C2C(=O)O)cc1C (stereo not drawn) | 32.8% | -9.6% | 2.8%[0.501 µM] | 15.8% | 89.1µM*
Cc1ccc2sc(N(CCN(C)C)C(=O)c3ccc4ccccc4c3)nc2c1C | 67.8% | u | x | u | u
O=C(N[C@H](Cc1ccc(Cl)cc1)C(=O)O)OCC1c2ccccc2-c2ccccc21 | 27.9% | -18.0% | -13.5% | 23.3% | -7.9%
Cc1c(C(=O)Nc2ccc3oc(-c4cccnc4)nc3c2)oc2ccccc12 | 0.2% | -18.0% | 20.5%[0.501 µM] | -7.6% | 14.3%
CC1Cc2ccccc2N1C(=O)CSc1ncc(-c2ccc(F)cc2)n1C (stereo not drawn) | u | 56.2µM* | u | -12.0% | 28.2µM*
